Data published in article PMC7862700, “An all-to-all approach to the identification of sequence-specific readers for epigenetic DNA modifications on cytosine”.

Experiments:
Assay in all cases: DAPPL (digital affinity profiling via proximity ligation, sequencing); 10 mM Tris-HCl pH 7.5, 50 mM NaCl, 1 mM DTT, 4% glycerol, room temperature, 30 min; GST-TFs on glutathione beads, 16-mer random dsDNA library, 0.1% formaldehyde crosslink after washing; high values mean tight binding
Details in all cases: protein: recombinant; tags: N-terminal GST; dsDNA, one strand shown
[1] = target: T1, FLI1 (Homo sapiens, UniProt Q01543 1-452)
T1 sequence: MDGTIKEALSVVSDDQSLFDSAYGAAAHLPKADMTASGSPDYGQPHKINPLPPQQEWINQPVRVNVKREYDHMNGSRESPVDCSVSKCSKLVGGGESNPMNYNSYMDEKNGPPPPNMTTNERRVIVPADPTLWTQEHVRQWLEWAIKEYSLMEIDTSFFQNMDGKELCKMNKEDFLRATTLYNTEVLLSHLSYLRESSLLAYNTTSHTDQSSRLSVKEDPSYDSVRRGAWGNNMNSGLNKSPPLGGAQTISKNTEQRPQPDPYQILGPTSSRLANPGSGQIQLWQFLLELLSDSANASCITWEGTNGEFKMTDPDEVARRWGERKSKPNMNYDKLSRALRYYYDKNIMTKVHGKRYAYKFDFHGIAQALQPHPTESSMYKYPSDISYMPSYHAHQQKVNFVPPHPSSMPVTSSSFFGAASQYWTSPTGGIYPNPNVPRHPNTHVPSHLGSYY
Procedure, shortened: (§1)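 Each value of binding signal is a hexamer's read frequency for a factor divided by the same hexamer's frequency in the tag-only sample. Barcoded, bead-captured GST fusions of human transcription factors made in yeast were pooled with that sample and incubated with 200 nmole of a random double-stranded 16-mer DNA library in Tris/NaCl/DTT/glycerol buffer at room temperature for 30 min. Washing, 0.1% formaldehyde crosslinking, proximity ligation, PCR and Illumina NextSeq500 sequencing followed.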

[2] = target: T2, ELK1 (Homo sapiens, UniProt P19419 1-428)
T2 sequence: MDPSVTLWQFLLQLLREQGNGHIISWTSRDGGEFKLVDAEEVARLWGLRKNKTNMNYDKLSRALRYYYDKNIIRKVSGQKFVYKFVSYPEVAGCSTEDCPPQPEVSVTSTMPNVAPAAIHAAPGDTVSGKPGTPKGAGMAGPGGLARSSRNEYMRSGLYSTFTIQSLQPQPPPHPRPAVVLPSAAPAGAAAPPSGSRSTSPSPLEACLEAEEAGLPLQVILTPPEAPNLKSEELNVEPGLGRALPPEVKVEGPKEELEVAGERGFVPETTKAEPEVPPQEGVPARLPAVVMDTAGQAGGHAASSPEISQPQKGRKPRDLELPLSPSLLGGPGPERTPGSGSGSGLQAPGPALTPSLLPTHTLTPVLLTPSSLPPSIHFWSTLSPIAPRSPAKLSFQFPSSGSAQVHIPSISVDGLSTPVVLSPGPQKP
Procedure, shortened: as §1

[3] = target: T3, GABPA (Homo sapiens, UniProt Q06546 1-454)
T3 sequence: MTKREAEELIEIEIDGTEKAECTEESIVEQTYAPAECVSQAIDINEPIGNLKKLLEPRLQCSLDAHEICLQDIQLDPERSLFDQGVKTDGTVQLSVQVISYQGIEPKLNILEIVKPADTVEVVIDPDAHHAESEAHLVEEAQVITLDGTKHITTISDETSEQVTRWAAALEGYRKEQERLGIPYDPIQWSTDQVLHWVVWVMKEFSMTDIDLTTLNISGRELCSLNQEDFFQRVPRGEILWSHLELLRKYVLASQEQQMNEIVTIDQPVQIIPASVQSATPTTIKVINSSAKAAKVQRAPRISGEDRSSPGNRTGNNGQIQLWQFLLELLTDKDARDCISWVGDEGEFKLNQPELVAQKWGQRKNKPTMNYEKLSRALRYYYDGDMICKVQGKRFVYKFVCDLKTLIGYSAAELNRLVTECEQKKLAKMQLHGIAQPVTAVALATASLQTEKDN
Procedure, shortened: as §1

[4] = target: T4, ERG (Homo sapiens, UniProt P11308 1-479)
T4 sequence: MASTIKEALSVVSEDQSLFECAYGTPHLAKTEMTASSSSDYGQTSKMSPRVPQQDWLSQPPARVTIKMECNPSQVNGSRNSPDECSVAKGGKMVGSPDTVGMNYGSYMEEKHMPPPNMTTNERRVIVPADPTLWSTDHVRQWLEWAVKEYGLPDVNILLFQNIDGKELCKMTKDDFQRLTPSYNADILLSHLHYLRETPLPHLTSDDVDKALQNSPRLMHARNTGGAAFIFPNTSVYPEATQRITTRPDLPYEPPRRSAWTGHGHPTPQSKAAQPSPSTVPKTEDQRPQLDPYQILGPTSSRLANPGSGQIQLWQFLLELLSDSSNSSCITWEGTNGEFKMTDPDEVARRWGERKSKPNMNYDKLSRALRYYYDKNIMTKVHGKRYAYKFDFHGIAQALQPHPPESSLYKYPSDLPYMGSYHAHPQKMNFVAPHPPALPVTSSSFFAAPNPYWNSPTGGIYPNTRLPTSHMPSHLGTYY
Procedure, shortened: as §1

[5] = target: ELF1 (Homo sapiens, UniProt P32519 1-619)
ELF1, sequence (P32519 whole entry): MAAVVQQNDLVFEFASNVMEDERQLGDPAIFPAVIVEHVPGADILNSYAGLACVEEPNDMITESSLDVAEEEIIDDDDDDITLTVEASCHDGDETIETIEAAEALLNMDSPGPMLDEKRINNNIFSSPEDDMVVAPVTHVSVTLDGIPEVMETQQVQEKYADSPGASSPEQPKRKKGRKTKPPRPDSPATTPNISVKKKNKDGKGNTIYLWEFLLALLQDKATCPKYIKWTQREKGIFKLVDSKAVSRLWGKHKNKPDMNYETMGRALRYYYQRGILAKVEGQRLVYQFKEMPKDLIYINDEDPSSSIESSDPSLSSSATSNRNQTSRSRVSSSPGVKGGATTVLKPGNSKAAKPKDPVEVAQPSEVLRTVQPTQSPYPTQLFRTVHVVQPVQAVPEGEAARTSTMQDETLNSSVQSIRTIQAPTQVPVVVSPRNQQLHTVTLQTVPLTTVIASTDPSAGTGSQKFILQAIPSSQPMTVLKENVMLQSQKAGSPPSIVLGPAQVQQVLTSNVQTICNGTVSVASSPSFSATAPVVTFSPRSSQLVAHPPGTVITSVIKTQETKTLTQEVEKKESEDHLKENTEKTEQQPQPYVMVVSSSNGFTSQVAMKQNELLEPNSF
Procedure, shortened: as §1

[6] = target: T5, EHF (Homo sapiens, UniProt Q9NZC4 1-300)
T5 sequence: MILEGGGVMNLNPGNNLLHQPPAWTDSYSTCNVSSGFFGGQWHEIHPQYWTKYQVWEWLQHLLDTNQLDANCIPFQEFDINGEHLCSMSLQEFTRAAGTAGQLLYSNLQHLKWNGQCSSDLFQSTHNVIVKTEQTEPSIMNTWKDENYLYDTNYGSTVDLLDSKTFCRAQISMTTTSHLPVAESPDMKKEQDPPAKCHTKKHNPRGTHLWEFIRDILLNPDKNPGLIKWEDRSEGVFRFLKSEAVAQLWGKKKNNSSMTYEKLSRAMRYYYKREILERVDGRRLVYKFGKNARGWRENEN
Procedure, shortened: as §1

[7] = target: SPI1 (Homo sapiens, UniProt P17947 1-270)
Procedure, shortened: as §1

[8] = target: SPIB (Homo sapiens, UniProt Q01892 1-262)
SPIB, sequence (Q01892 whole entry): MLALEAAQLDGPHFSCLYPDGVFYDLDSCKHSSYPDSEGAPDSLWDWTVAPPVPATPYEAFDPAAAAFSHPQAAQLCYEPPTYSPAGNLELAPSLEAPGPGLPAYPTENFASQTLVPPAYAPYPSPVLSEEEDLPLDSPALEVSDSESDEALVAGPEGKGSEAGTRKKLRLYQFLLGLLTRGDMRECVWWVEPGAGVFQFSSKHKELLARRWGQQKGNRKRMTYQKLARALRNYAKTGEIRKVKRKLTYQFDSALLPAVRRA
Procedure, shortened: as §1

[9] = target: T6, ELK3 (Homo sapiens, UniProt P41970 1-407)
T6 sequence: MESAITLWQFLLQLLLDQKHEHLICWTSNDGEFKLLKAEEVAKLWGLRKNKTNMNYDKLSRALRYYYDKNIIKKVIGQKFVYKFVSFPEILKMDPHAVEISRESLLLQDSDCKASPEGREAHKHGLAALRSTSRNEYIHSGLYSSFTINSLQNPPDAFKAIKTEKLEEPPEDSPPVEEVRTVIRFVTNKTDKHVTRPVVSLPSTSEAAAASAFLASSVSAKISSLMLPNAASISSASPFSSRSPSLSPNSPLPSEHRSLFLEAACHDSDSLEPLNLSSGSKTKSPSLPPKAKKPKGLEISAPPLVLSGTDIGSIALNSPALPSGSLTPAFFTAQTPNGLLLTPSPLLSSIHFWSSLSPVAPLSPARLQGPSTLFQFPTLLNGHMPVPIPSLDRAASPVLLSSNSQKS
Procedure, shortened: as §1

[10] = target: T7, FEV (Homo sapiens, UniProt Q99581 1-238)
T7 sequence: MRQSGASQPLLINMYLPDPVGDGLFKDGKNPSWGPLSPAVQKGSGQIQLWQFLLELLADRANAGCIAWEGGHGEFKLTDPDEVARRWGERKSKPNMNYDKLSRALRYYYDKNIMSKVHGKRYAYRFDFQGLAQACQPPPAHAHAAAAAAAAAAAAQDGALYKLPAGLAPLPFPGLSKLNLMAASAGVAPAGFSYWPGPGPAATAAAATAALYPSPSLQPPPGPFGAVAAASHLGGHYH
Procedure, shortened: as §1

[11] = target: ETV5 (Homo sapiens, UniProt P41161 1-510)
ETV5, sequence (P41161 whole entry): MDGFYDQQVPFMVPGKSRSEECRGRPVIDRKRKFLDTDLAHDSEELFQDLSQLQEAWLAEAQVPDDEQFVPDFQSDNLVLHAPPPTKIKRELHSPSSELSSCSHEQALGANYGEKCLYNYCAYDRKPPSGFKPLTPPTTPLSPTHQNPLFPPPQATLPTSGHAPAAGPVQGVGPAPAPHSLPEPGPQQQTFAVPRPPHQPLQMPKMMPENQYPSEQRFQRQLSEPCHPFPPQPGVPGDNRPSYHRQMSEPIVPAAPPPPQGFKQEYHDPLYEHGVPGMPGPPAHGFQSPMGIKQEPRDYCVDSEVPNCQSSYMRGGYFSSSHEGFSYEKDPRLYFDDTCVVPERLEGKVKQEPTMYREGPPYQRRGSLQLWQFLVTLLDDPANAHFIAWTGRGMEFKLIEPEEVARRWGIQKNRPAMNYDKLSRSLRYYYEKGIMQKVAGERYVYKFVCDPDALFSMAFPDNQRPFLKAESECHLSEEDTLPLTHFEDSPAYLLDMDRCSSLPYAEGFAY
Procedure, shortened: as §1

[12] = target: T8, SPIC (Homo sapiens, UniProt Q8N5J4 1-248)
T8 sequence: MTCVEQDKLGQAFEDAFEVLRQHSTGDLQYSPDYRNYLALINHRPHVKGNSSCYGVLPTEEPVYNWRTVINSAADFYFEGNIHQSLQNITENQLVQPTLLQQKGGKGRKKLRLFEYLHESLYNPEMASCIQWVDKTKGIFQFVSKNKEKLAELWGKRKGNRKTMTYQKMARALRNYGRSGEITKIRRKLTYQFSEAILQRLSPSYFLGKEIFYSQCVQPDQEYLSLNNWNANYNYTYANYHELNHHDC
Procedure, shortened: as §1

[13] = target: ELF4 (Homo sapiens, UniProt Q99607 1-663)
ELF4, sequence (Q99607 whole entry): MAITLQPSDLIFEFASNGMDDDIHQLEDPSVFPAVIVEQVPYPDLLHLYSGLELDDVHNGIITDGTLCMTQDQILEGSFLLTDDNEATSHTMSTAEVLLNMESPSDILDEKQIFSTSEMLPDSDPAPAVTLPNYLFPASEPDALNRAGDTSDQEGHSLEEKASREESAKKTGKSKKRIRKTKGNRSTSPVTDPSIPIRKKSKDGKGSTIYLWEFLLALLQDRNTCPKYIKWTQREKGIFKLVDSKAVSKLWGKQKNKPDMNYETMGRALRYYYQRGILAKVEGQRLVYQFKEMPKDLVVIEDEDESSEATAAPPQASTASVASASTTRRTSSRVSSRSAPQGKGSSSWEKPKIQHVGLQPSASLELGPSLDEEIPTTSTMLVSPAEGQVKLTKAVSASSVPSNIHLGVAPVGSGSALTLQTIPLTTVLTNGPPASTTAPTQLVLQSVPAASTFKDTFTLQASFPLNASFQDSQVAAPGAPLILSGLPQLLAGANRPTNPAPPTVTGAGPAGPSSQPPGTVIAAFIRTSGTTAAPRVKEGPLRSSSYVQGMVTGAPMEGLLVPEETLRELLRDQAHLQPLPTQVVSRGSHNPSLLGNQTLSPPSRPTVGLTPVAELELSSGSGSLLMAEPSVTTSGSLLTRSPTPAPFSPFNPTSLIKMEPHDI
Procedure, shortened: as §1

[14] = target: T9, ELK4 (Homo sapiens, UniProt P28324-2 1-405)
T9 sequence: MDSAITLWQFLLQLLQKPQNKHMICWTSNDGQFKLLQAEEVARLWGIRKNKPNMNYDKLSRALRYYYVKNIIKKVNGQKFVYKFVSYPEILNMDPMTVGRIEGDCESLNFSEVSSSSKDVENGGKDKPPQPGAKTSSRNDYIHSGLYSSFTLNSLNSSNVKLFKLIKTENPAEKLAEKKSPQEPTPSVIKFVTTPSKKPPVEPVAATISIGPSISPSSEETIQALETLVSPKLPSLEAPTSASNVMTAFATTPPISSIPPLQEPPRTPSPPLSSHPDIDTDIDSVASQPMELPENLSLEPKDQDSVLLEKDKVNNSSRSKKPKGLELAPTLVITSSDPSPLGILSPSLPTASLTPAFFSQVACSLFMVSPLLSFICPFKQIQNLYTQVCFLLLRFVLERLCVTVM
Procedure, shortened: as §1

[15] = target: T10, ETV2 (Homo sapiens, UniProt O00321 1-342)
T10 sequence: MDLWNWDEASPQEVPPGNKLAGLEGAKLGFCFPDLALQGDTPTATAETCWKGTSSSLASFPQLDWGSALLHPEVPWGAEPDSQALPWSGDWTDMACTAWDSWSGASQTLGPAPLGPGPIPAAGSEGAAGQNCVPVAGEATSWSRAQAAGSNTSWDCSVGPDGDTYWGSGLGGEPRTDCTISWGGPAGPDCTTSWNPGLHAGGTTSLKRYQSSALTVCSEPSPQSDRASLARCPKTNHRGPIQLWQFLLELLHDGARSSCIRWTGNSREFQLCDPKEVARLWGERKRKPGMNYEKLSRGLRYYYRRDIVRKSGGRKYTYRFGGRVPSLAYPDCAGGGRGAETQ
Procedure, shortened: as §1

[16] = target: T11, ELF3 (Homo sapiens, UniProt P78545 1-371)
T11 sequence: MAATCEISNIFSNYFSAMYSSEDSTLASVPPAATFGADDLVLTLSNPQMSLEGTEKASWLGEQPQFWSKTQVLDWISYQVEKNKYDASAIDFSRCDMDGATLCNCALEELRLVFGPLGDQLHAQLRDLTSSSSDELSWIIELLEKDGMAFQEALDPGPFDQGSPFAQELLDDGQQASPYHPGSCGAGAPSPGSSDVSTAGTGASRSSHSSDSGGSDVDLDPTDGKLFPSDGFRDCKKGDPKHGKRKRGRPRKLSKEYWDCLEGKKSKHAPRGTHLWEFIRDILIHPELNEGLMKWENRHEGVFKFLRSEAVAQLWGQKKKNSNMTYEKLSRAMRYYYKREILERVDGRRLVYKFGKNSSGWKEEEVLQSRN
Procedure, shortened: as §1

[17] = target: ETV1 (Homo sapiens, UniProt P50549 1-477)
ETV1, sequence (P50549 whole entry): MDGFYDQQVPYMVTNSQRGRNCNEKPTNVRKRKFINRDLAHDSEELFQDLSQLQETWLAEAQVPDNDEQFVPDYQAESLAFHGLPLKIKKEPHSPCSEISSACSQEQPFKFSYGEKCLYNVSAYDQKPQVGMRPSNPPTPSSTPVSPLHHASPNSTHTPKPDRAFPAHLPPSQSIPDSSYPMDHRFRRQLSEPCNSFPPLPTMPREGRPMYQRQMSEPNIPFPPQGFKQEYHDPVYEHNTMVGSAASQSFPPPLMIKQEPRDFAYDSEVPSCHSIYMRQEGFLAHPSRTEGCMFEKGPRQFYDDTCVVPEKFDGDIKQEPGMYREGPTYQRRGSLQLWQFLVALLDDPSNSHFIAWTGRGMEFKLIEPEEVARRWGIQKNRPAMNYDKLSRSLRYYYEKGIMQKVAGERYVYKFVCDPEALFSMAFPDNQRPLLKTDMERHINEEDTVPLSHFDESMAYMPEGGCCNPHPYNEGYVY
Procedure, shortened: as §1

[18] = target: CRX (Homo sapiens, UniProt O43186 1-299)
CRX, sequence (O43186 whole entry): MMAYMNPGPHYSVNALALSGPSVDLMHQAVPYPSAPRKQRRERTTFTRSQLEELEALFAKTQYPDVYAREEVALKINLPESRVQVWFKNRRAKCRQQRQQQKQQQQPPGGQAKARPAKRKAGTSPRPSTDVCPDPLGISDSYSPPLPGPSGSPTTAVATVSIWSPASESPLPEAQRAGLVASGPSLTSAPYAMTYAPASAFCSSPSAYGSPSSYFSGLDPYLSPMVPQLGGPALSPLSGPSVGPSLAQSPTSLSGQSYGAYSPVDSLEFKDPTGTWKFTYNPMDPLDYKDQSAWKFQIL
Procedure, shortened: as §1

Row | Sequence | binding signal [1] | binding signal [2] | binding signal [3] | binding signal [4] | binding signal [5] | binding signal [6] | binding signal [7] | binding signal [8] | binding signal [9] | binding signal [10] | binding signal [11] | binding signal [12] | binding signal [13] | binding signal [14] | binding signal [15] | binding signal [16] | binding signal [17] | binding signal [18]
1 | CACTAC | 1.38 fold enrichment (6-mer frequency, TF over GST control) | 1.37 fold enrichment (6-mer frequency, TF over GST control) | 1.36 fold enrichment (6-mer frequency, TF over GST control) | 1.31 fold enrichment (6-mer frequency, TF over GST control) | 1.33 fold enrichment (6-mer frequency, TF over GST control) | 1.28 fold enrichment (6-mer frequency, TF over GST control) | 1.17 fold enrichment (6-mer frequency, TF over GST control) | 1.36 fold enrichment (6-mer frequency, TF over GST control) | 1.27 fold enrichment (6-mer frequency, TF over GST control) | 1.35 fold enrichment (6-mer frequency, TF over GST control) | 1.3 fold enrichment (6-mer frequency, TF over GST control) | 1.14 fold enrichment (6-mer frequency, TF over GST control) | 1.27 fold enrichment (6-mer frequency, TF over GST control) | 1.37 fold enrichment (6-mer frequency, TF over GST control) | 1.34 fold enrichment (6-mer frequency, TF over GST control) | 1.3 fold enrichment (6-mer frequency, TF over GST control) | 1.21 fold enrichment (6-mer frequency, TF over GST control) | 
2 | CCGCCA | 1.38 fold enrichment (6-mer frequency, TF over GST control) | 1.31 fold enrichment (6-mer frequency, TF over GST control) | 1.29 fold enrichment (6-mer frequency, TF over GST control) | 1.3 fold enrichment (6-mer frequency, TF over GST control) | 1.32 fold enrichment (6-mer frequency, TF over GST control) | 1.37 fold enrichment (6-mer frequency, TF over GST control) | 1.3 fold enrichment (6-mer frequency, TF over GST control) | 1.09 fold enrichment (6-mer frequency, TF over GST control) | 1.34 fold enrichment (6-mer frequency, TF over GST control) | 1.37 fold enrichment (6-mer frequency, TF over GST control) | 1.21 fold enrichment (6-mer frequency, TF over GST control) | 1.37 fold enrichment (6-mer frequency, TF over GST control) | 1.45 fold enrichment (6-mer frequency, TF over GST control) | 1.44 fold enrichment (6-mer frequency, TF over GST control) | 1.19 fold enrichment (6-mer frequency, TF over GST control) | 1.48 fold enrichment (6-mer frequency, TF over GST control) | 1.32 fold enrichment (6-mer frequency, TF over GST control) | 1.02 fold enrichment (6-mer frequency, TF over GST control)
